Screens from PubChem BioAssay.
Hits are enriched below; roughly 3.5% of the tested compounds scored in any of these assays.
FBW7 activator = human FBW7 E3 ligase activation, primary screen; Q969H0; AlphaScreen FBW7–phospho-cyclin E peptide binding, activator screen; 650,000 compounds, 0.13% hits; AID 1259310; normalized activity (activation), % at 26.1 µM; in the data active means normalized activity above about 1.9%;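 further: purified mutant Fbw7 with reduced substrate affinity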
Target sequence (Q969H0 whole entry, looked up): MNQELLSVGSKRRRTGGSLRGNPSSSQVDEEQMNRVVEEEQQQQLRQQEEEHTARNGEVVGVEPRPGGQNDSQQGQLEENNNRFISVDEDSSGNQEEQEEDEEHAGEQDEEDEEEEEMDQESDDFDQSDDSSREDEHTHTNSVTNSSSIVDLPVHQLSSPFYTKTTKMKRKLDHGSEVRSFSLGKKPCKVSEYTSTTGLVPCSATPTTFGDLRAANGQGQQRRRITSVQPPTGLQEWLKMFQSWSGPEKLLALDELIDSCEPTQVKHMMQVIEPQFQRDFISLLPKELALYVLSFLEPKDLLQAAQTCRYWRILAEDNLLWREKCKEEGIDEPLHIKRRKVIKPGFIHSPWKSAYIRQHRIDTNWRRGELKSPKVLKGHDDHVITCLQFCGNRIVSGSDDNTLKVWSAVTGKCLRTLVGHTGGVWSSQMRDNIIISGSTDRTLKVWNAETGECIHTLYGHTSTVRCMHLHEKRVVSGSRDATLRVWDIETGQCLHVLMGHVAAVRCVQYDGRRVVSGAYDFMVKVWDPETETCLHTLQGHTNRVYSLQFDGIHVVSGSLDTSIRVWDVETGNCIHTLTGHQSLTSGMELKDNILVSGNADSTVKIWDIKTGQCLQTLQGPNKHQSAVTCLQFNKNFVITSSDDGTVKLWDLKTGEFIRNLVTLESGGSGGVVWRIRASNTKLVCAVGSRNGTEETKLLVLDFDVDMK
MITF primary = blocks human microphthalmia-associated transcription factor; O75030; AlphaScreen MITF homodimerization, bead proximity signal; inhibition, % at 2.6 µM; 650,000 compounds, 0.91% hits; in the data active means inhibition above about 50%;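 further: 0% = vehicle wells with protein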
GPR151 activ = human GPR151 activation; activation, % at 11.2 µM; Q8TDV0; PathHunter beta-arrestin GPR151 cells, luminescence; AID 1508602; 650,000 compounds, 1% hits; in the data active means activation above about 4.9%;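 further: 0% = median of compound wells and 100% = cells with positive control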
TEAD-YAP block = TEAD-YAP interaction inhibition; HEK-TIYL cells, TEAD-Gal4/YAP UAS-luciferase luminescence; inhibition, % at 9.12 µM; 640,000 compounds, 1.4% hits; in the data active means inhibition above about 32%;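 further: 0% = median of test compound wells and 100% = reference inhibitor wells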
MITF inh conf = human MITF inhibition, confirmation; shares compounds with MITF primary; AlphaScreen MITF homodimerization, biotin/His-MITF beads; inhibition, % at 2.6 µM; 4,700 compounds, 16% hits;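 active means inhibition above a cutoff derived from the DMSO control wells, cut at about 28% in these data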;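 further: 0% = MITF dimer wells with DMSO only; inhibitors lower the bead chemiluminescence by keeping MITF from dimerizing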
AS interf ctr = AlphaScreen optical interference, counter-screen. shares compounds with MITF primary. LysRS AlphaScreen counterscreen, signal interference, triplicate. inhibition, % at 2.6 µM. 4,700 compounds, 7.6% hits;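 active means inhibition above a cutoff derived from the DMSO control wells, cut at about 30% in these data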
An asterisk follows results filed as active; . = no result given.

SMILES | FBW7 activator | MITF primary | GPR151 activ | TEAD-YAP block | MITF inh conf | AS interf ctr
CCc1ccc(CN2CCN(Cc3ccccc3OC)CC2)cc1 | 0 | 72* | 0 | -3 | 16 | 18
COc1ccc(Sc2ccc(C=C3C(=O)NC(=O)NC3=O)o2)cc1 | 0 | 9 | 0 | 9 | . | .
CC(=O)[C@H]1CCC2C3CC[C@H]4C[C@H](O)CC[C@]4(C)C3CC[C@@]21C (stereo partly specified) | 0 | -9 | 4 | -6 | . | .
CCOC(=O)NC(C)Cc1ccccc1 (stereo unspecified) | 0 | -2 | -1 | -3 | . | .
COc1ccccc1CN1CCN(Cc2ccccc2C)CC1 | 0 | 78* | 0 | -8 | 7 | 9
CCCCCC[C@H]1C(=O)O[C@H](C)[C@H](NC(=O)c2cccc(NC=O)c2O)C(=O)O[C@@H](C)[C@@H]1OC(=O)CC(C)C | 0 | -17 | 0 | 50* | . | .
CSc1ccc(CN2CCN(Cc3ccccc3Br)CC2)cc1 | 0 | 75* | 0 | 2 | 12 | 26
CN1C2CCC1CC(OC(=O)CNC1CCCCC1)C2 (stereo unspecified) | 0 | 55* | 3 | -5 | 8 | 14
COc1ccc(CCNCc2ccc(OC)c(OC)c2)cc1 | 0 | 51* | -1 | 6 | -1 | -6
COCC1CCCN(CC(=O)Nc2cccnc2)C1 (stereo unspecified) | 0 | 75* | -1 | -5 | 11 | 14
Fc1ccccc1CN1CCN(Cc2ccccc2Cl)CC1 | 0 | 65* | 1 | 7 | 5 | 18
CCN1CCN(Cc2cccc(F)c2)CC1 | 0 | -1 | -2 | 6 | . | .
CN(C)C(=O)On1c(-c2cccc(Cl)c2)nc2ccc([N+](=O)[O-])cc21 | 0 | 5 | 1 | -11 | . | .
CCOc1ccc(CN(CCc2ccc3c(c2)OCO3)Cc2ccc([N+](=O)[O-])cc2)cc1 | 0 | 54* | -3 | 3 | 1 | 15
Fc1cccc(CN2CCN(Cc3ccc4c(c3)OCO4)CC2)c1 | 0 | 56* | 0 | -3 | -2 | 3
Cc1ccccc1CN1CCN(Cc2ccccc2Cl)CC1 | 0 | 11 | 0 | 12 | . | .
COc1cc(OC)nc(CN2CCNCC2)n1 | 0 | 5 | 0 | 3 | . | .
COc1cccc(CNC(=O)c2cn(Cc3ccccc3)c3cc(-c4cn[nH]c4)ccc23)c1 | 0 | -3 | 2 | 0 | . | .
COc1ccccc1-n1c(/C=C/c2ccc(N(C)C)cc2)nc2ccccc2c1=O | 2.3* | -16 | 0 | -12 | . | .
Cc1ccccc1CN1CCN(C)CC1 | 0 | -7 | 1 | 1 | . | .
COc1ccc(Br)cc1CN1CCN(C(=O)COc2cccc(C)c2)CC1 | 0 | 58* | 0 | 5 | -5 | -7
CN1CCN(Cc2ccc(Cl)cc2)CC1 | 0 | 39 | -1 | -1 | . | .
CSc1ccc(CN2CCN(Cc3cccc(Cl)c3)CC2)cc1 | 0 | 67* | 0 | 2 | 19 | 20
O=C(COc1ccc(Cl)cc1)N1CCN(Cc2cccc(F)c2)CC1 | 0 | 68* | 0 | -1 | -2 | 2
COc1cc(OC)nc(N2CCNCC2)n1 | 0 | 22 | -1 | 8 | . | .
SMILES | FBW7 activator | MITF primary | GPR151 activ | TEAD-YAP block | MITF inh conf | AS interf ctr
Cc1ccccc1CN1CCN(Cc2ccc([N+](=O)[O-])cc2)CC1 | 0 | 63* | 0 | 1 | 0 | 2
Cc1ccc(OCC(=O)N2CCN(Cc3ccc(Br)cc3)CC2)cc1 | 0 | 70* | 1 | 4 | 15 | 19
Clc1ccc2c(N3CCOCC3)nc(CN3CC=C(c4ccccc4)CC3)nc2c1 | 0 | -9 | -1 | 6 | . | .
COc1ccc(CN2CCN(Cc3ccc(Br)cc3)CC2)cc1Br | -1 | 33 | 0 | -3 | . | .
O=C(Cc1ccccc1)N1CCN(Cc2ccccc2Cl)CC1 | 0 | 57* | 1 | 13 | -6 | 0
COc1ccc(N2C(=O)/C(=C\c3ccc(C)o3)C(=O)NC2=S)cc1 | 0 | -3 | -1 | -2 | . | .
O=[N+]([O-])c1cccc(CN2CCN(c3ccccc3)CC2)c1 | 0 | 36 | 0 | 4 | . | .
COc1ccc(CN2CCN(CCO)CC2)c(OC)c1 | 1 | 5 | 0 | 10 | . | .
Cc1cccc(CN2CCN(C(=O)COc3ccc(Cl)cc3)CC2)c1 | 0 | 50 | 0 | 10 | . | .
CC[C@@]1(O)C(=O)OCc2c1cc1n(c2=O)Cc2cc3ccccc3nc2-1 | 0 | 8 | 0 | 76* | . | .
CCN1CCN(C(=O)Cc2ccc(OC)cc2)CC1 | 0 | 5 | 1 | -14 | . | .
CCOC(=O)C1=C(C)OC(N)=C(C#N)C12C(=O)N(CC(N)=O)c1ccccc12 (stereo unspecified) | 0 | -27 | 0 | -2 | . | .
CCCCC/C=C\C/C=C\C/C=C\C/C=C\CCCC(=O)NCCF | . | 10 | 0 | . | . | .
OCCNc1c2c(nc3ccccc13)CCCC2 | 0 | 1 | 1 | -9 | . | .
COc1ccc2ccccc2c1CN1CCN(C(=O)Cc2ccccc2)CC1 | 0 | 55* | -1 | 3 | -12 | -5
O=C(Cc1ccccc1)N1CCN(Cc2cccc(F)c2)CC1 | 0 | 54* | 1 | 3 | -2 | 13
Brc1cccc(CN2CCN(Cc3ccc4c(c3)OCO4)CC2)c1 | 0 | 64* | 1 | 3 | -3 | 7
O=C1NC(=O)C(=C/C=C/c2cccs2)C(=O)N1 | -1 | 2 | -1 | -19 | . | .
COc1ccc(OC)c(CN2CCN(C(=O)COc3ccc(Br)cc3)CC2)c1 | 0 | 80* | 3 | -1 | -13 | -2
O=C(Nc1ccccc1)N1CNC(=N[N+](=O)[O-])NC1 | 0 | -3 | 3 | -4 | . | .
CC12C=CC(C)(O1)C1C(=O)N(c3ccc([N+](=O)[O-])cc3)C(=O)C12 (stereo unspecified) | 0 | 17 | -1 | 7 | . | .
CCOC(=O)C1=C(NC(=S)NC(=O)c2ccccc2)c2ccccc2CC12CCCC2 | 0 | 17 | 0 | 41* | . | .
COc1ccc(CN2CCN(Cc3ccc(C)cc3)CC2)cc1Br | 0 | 53* | 1 | -3 | 15 | 21
CC(=O)n1nc(-c2nonc2C)c2nonc21 | 0 | 5 | -8 | -11 | . | .
COc1cc(CN2CCN(Cc3ccccc3)CC2)ccc1O | 0 | 41 | -2 | 0 | . | .
SMILES | FBW7 activator | MITF primary | GPR151 activ | TEAD-YAP block | MITF inh conf | AS interf ctr
COc1ccc(-n2c(/C=C/c3ccc(O)cc3)nc3ccccc3c2=O)cc1Cl | 0 | 45 | -2 | -3 | . | .
COc1cccc(CN2CCN(Cc3cccc(OC)c3)CC2)c1 | 0 | 7 | 0 | -3 | . | .
COC(=O)C1=C(N)Oc2c(c(=O)oc3ccccc23)C12C(=O)N(C)c1ccccc12 (stereo unspecified) | 0 | 13 | 0 | 0 | . | .
CCc1ccc(CN2CCN(Cc3ccc(F)cc3)CC2)cc1 | 0 | 57* | 0 | -6 | 0 | -4
Cc1ccc(CC(=O)N2CCN(Cc3ccc4c(c3)OCO4)CC2)cc1 | 0 | 11 | 2 | -1 | . | .
CCOc1cccc(OCC)c2c(C)nc(C)c1-2 | 0 | 76* | 2 | 8 | 82* | -2
CCN(CC(=O)Nc1ccc(Br)cc1)CC(=O)Nc1ccc(C#N)c(Cl)c1 | 0 | 85* | -1 | 12 | 5 | 10
O=C(CN1CCN(C(=O)COc2ccccc2F)CC1)c1cccs1 | 0 | 51* | 2 | 12 | 7 | 20
